IP6K1 inhibitor – IP6K1 kinase inhibition | Q92551 | IP6K1 kinase, ADP-Glo luminescence, 2 h; stronger effect = lower value | activity change, % (series mostly up to about 58 µM) | actives 0.81% (n = 140,000) | AID 1645851; in the data active means activity change below about -25%
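ADP-Glo luminescence measures ADP made by human IP6K1 during a 2 h RT reaction with ATP/IP6 (mix at 1.3 mM/130 uM); top library doses 57.5 and 19.1 uM final.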
HEK293 viab – cell viability loss counter-screen; Potency, µM (series often up to 57.1 µM), hits mostly cytotoxic; actives 0.12% (n = 150,000); HEK-293-SNCA-luc viability, GF-AFC fluorescence, 24 h; further: nearly all actives have a fitted effect of over 30% in size
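HEK-293-SNCA-luc cells (1500/well) plated 24 h, then exposed 24 h to a dilution series; GF-AFC added 30 min at 37C, fluorescence 405/540 nm; normalised to medium-only and DMSO wells, Hill fit.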
SNCA expr inh – inhibitors of alpha-synuclein (SNCA) gene expression. HEK-293 SNCA-luciferase knock-in, luminescence, 24 h. Potency, µM (doses to about 57.2 µM), most hits filed as inhibitors. actives 0.17% (n = 140,000). AID 1671194; further: nearly all actives have a fitted effect of over 45% in size
KDM5B inhibitor – inhibitors of human KDM5B histone demethylase | Q9UGL1 | KDM5B demethylase, FDH-coupled NADH fluorescence (FDH is formaldehyde dehydrogenase) | Potency, µM (doses to about 57.7 µM), most hits filed as inhibitors | actives 2.6% (n = 220,000) | AID 1347165; further: nearly all actives have a fitted effect of over 70% in size
Target sequence (Q9UGL1 whole entry, looked up): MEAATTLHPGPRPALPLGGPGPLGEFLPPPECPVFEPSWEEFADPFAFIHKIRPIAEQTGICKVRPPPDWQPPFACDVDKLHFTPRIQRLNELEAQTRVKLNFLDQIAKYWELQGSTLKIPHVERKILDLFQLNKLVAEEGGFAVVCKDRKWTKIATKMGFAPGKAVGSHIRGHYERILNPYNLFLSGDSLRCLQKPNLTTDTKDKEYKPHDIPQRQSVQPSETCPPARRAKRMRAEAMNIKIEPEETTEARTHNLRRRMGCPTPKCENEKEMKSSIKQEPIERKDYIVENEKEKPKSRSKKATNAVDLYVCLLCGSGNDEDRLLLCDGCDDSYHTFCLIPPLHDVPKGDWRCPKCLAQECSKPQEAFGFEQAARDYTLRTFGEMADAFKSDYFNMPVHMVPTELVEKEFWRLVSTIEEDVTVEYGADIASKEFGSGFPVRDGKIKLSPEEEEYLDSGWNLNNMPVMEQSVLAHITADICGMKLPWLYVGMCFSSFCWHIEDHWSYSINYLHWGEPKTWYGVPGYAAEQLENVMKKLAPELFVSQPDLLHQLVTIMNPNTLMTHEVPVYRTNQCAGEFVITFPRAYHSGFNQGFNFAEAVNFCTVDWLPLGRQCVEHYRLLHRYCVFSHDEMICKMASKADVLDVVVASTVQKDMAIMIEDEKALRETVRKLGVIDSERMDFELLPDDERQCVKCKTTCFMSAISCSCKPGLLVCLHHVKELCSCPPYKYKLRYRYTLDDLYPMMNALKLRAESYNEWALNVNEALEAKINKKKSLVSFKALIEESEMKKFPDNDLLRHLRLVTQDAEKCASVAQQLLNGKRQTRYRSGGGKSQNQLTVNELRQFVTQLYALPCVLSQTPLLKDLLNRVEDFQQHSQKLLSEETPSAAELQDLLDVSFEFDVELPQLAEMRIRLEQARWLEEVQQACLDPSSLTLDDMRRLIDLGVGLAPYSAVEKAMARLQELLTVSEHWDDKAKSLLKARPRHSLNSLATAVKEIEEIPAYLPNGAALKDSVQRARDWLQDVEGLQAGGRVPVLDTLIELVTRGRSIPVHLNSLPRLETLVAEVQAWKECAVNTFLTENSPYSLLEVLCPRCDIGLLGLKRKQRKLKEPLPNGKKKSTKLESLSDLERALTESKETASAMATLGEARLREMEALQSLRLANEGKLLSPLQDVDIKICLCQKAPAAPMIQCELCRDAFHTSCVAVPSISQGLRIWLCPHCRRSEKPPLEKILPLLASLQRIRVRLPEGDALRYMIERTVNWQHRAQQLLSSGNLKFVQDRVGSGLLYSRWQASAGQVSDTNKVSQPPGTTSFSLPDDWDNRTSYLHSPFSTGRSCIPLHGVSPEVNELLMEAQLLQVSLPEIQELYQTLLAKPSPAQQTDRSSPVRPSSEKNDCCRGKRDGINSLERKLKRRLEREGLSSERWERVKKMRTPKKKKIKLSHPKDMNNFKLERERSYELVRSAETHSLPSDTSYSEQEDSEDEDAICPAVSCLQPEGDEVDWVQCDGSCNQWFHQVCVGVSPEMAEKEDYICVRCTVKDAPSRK
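Inhibition is measured as reduced NADH fluorescence generation from FDH coupling to formaldehyde release. Truncated KDM5BΔAP at 200 nM final acts on H3K4me3 peptide (12.5 µM in substrate mix) in pH 7.5 HEPES buffer with Tween-20, 30 min, room temperature.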
Hits are given with their value; . = inactive; ? = inconclusive; / = not tested or not shown; [ ] = another dose, or the depositor's remark. This is a sample that favours compounds with a hit; in the whole collection about 2.8% have one here. Unless noted, the call rests on the fitted dose curve; in most records, active means well fitted curve in the direction sought with a large enough effect; inconclusive means small, poorly fitted or top-dose-only effect, or another doubt; inactive means no such curve, though single readings can be large; an effect the other way counts as inactive or inconclusive.

SMILES | IP6K1 inhibitor | HEK293 viab | SNCA expr inh | KDM5B inhibitor
COCCNC[C@@H]1C=C(C)[C@H](Cc2nnc(-c3ccc(N(C)C)cc3)o2)C[C@H]1C(C)C | . | ? | . | 28µM
O=C1NCCCCCCN(C(=O)c2ccco2)[C@H]2C[C@H](C(=O)N3CCN(c4ccccn4)CC3)C[C@@H]12 | . | . | . | 25µM
CCO[C@H]1C[C@@H](O)C12CCN(C(=O)c1cc3nc(C)cc(C)n3n1)CC2 | . | . | . | 28.2µM
COCCNC(=O)c1ccc2c(c1)N(C)C(CC(=O)NCc1ccon1)CO2 (centres undefined) | . | ? | . | 28µM
O=C(CCNc1c(-c2ccc(F)cc2)nc2cnccn12)N1CCCCC1 | . | . | . | 22µM
O=C(NC1CC1)c1ccc2nccn2c1 | . | . | . | /
Cc1cc2cc(-c3c(C)noc3C)nc(-c3cccc([S+](C)(=O)[O-])c3)c2o1 | . | . | . | 31.6µM
O=C(c1ccc(Cl)s1)N1CCCC2(C1)Nc1cccnc1NC2=NC1CCCC1 (centres undefined) | . | . | . | 28µM
O=C1/C(=C/c2ccc(Br)cc2)C(c2ccccc2)Oc2ccccc21 (centres undefined) | / | / | / | .
Cc1[nH]c2ccccc2c1CC(=O)NCc1cn2ccccc2n1 | / | / | / | .
O=C(COCC(=O)N1CCN(c2ccccc2)CC1)NCc1ccccc1 | / | / | / | .
O=C(Cc1cccc(C(F)(F)F)c1)N1CCN(c2nnc3ccc(Cl)cn23)CC1 | . | . | . | 25.1µM
COc1ccc(Nc2nc(N)c(C(=O)c3cc(C)c(C)cc3C)s2)cc1 | / | / | / | .
CC1(C)CC(=O)C(/C=N/C(N)=O)=C(O)C1 | / | / | / | .
c1ccc2c(-c3csc(NC4CC4)n3)c[nH]c2c1 | / | / | / | .
O=C(NCCc1cnc[nH]1)c1cc(-c2ccccc2F)cc2c1OCCN2Cc1cccnc1 | . | ? | . | 22µM
COc1ccc(OC)c([S+](=O)([O-])c2nnn3c2nc(NCCCOC(C)C)c2ccccc23)c1 | . | . | . | 89µM
CCN1c2cc(C(=O)Nc3ccc(F)c(Cl)c3)ccc2C(=O)N2CCCCCC21 (centres undefined) | . | .[12.5 µM] | ? | .
O=C(NCCCCc1ccccc1)c1cc(=O)c2ccccc2o1 | / | / | / | .
CN(C)c1ccc(-c2ccnc(N[C@H]3CO[C@H]4[C@@H]3OC[C@H]4OC(=O)Nc3cccc(C#N)c3)n2)cc1 | . | . | . | .
COc1cc2c(cc1OC)C(C[C@H]1CN(C(=O)c3ccc(N(C)C)cc3)CC[C@H]1CC(=O)O)=NCC2 | . | . | . | 28µM
O=Cc1ccc(-c2cccc(Cl)c2)cc1 | . | . | . | 32µM
O=C(Cc1c[nH]c2ncc(-c3ccccc3)cc12)NC1CCOCC1 | . | . | ? | 28µM
CC1Cc2cc(-c3ccnc4ncnn34)ccc2O1 (centres undefined) | . | . | . | 28µM
Cc1nn(-c2ccccc2)c2c1C(C)N(C1CCN(C(=O)c3ccccc3Cl)C1)C2=O (centres undefined) | . | / | / | /
SMILES | IP6K1 inhibitor | HEK293 viab | SNCA expr inh | KDM5B inhibitor
Cc1ccc(OCc2nc(C3CCCN3C(=O)Nc3ccccc3)no2)cc1 (centres undefined) | . | . | . | /
COc1cccc(-c2nc(-c3c(C)noc3C)cc3[nH]c(C)cc23)c1OC | . | . | . | .
CCN(CC)C(=O)COc1ccc(-c2nnc(Nc3ccc(OC)cc3)c3ccccc23)cc1 | / | / | / | .
O=C(NCc1ccccc1F)c1nc2cccnc2n(Cc2ccccc2)c1=O | . | . | . | /
COc1nccnc1NC1CCN(C(=O)c2cnn3cccnc23)CC1 | . | . | . | ?
Cc1ccc(Nc2ncncc2-c2nc(-c3ccccc3)no2)c(C)c1 | . | . | . | .
Cc1cc2c(-c3ccccc3F)nc(-c3c(C)noc3C)cc2[nH]1 | . | . | . | 35.5µM
O=C(c1ccc2cccnc2c1O)N1CCCC(CCc2ccccc2F)C1 (centres undefined) | . | . | ? | 11µM
C=CCNC(=O)/C=C/c1ccc(OC)cc1 | / | / | / | .
C=CCNC(=O)N[C@H]1CO[C@H]2[C@@H]1OC[C@@H]2Nc1nccc(-c2cccc(F)c2)n1 | . | . | . | 40µM
CNC(=O)C1CCN(C(=O)c2ccc(-c3ncc4cnc(-c5ccccc5)cn34)cc2)CC1 | . | . | . | 22µM
COc1ccc(OC)c(C2=NOC(C(=O)O)C2)c1 (centres undefined) | . | . | . | 28.2µM
O=C1COc2ccc(-c3ccc4c(c3)OCO4)nc2CN1Cc1ccc(C(F)(F)F)cc1 | . | . | . | 32µM
Cc1cc(-c2ccc(C)c(S(=O)(=O)N(Cc3cccs3)C(C)C)c2)on1 | . | . | ? | ?
C[C@@H](NC(=O)c1ccc(Cl)cc1)c1onc(-c2ccc(F)cc2)c1C(=O)O | . | . | . | .
COCCNC(=O)c1ccc2c(c1)N(C)C(CC(=O)NCC(C)C)CO2 (centres undefined) | . | . | . | ?
Cc1cccc(Nc2nc(N[C@@H]3CCCC[C@H]3N)ncc2C(N)=O)c1 | / | . | . | /
C#CCNC(=O)c1cc(-c2ccc(OC)cc2)nc2c1cnn2C | . | / | / | /
Cc1cc(C)c(CNC(=O)c2cc(-c3ccccc3C)cc3c2OCCN3C(C)C)c(=O)[nH]1 | . | . | ? | 32µM
CCn1c2c(c(=O)n1-c1ccccc1)CCN(C(=O)CCc1cccnc1)C2 | . | . | . | .
CN1CCc2c(sc3c2C(=O)NC(c2ccc(OC(=O)c4ccc(C(C)(C)C)cc4)cc2)N3)C1 (centres undefined) | . | ? | 1µM | ?
COc1nccnc1NC1CCN(C(=O)c2ccccc2C)CC1 | . | . | . | 28.2µM
COc1nc(OCC#N)nc(N2CCOCC2)n1 | / | / | / | .
COc1ccc(-c2cc(-c3ccncc3)cn3cncc23)cc1 | . | . | ? | 39.8µM
O=C(C1CCCC1)N1C[C@@H](CO)[C@@H]2Oc3c(F)cccc3[C@@H]21 | . | / | / | /
SMILES | IP6K1 inhibitor | HEK293 viab | SNCA expr inh | KDM5B inhibitor
C=C1/C(=C/C=C2\CCC[C@]3(C)[C@@H]([C@H](C)/C=C/C(=O)C4CC4)CC[C@@H]23)C[C@@H](O)C[C@@H]1O | . | 23.8µM | / | /
O=C(NC1CCN(c2nnc3ccccn23)CC1)c1ccc(Cl)s1 | . | ? | . | 25µM
CN1CCC(NC(=O)Cc2c[nH]c3ncc(-c4ccccc4)cc23)CC1 | . | . | . | 35µM
CCCc1noc(-c2ccn3c(CNC(=O)c4ccccc4OCC)nnc3c2)n1 | . | . | . | 10µM
O=C(Cc1ccc(-c2ccccc2)cc1)NCCS(=O)(=O)N1CCN(c2ccccc2)CC1 | . | . | . | ?
COc1cccc(-c2cccc(C(=O)N3CCN(C(=O)C4CCCC4)CC3)c2)c1 | . | .[12.5 µM] | . | /
O=C1Nc2ccc(I)cc2C1=Cc1cc(Br)c(O)c(Br)c1 | / | . | . | /
CCSc1ncc(Cl)c(C(=O)Nc2ccc(S(=O)(=O)N(C)c3ccccc3)cc2)n1 | . | . | ? | ?
Cc1ccc(C(=O)N2CCC3(CC2)CCN(CCc2ccccc2)c2ccccc2O3)cc1 | . | . | . | ?
CCOC(=O)C(C)Oc1cccn2c(=O)c(-c3cc(C)n(-c4ccc(Cl)cc4)n3)c(C)nc12 (centres undefined) | . | . | . | 22.4µM

Assay outcomes as filed in PubChem BioAssay.
